In the library only some 0.9% were active in any assay of this set; here they are far more common.
Fluorescein autfl = fluorescein region autofluorescence; AID 593; max fluorescein-equivalent concentration, M; hit rate 0.91% among 59,000; Compound autofluorescence, 480/540 nm, fluorescein-equivalent; active compounds read high; in the data active = max fluorescein-equivalent concentration above about 10 nM; inconclusive = between about 1.1 nM and that limit
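Read-out is intrinsic compound fluorescence at 480/540 nm (excitation/emission), expressed as dye-equivalent concentration using a fluorescein standard series run on every plate. Compounds sat 15 min at room temperature in 100 mM Tris, pH 8.0.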
A647 fluor = A647 region autofluorescence | Compound fluorescence, A647 channel (570/671 nm), Tris buffer | max dye-equivalent concentration, M | 59,000 tested, under 10 active | AID 592;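 also: values scaled relative to a standard on each plate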
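Buffer was dispensed, compounds and Alexa 647 standards were pin-transferred, and plates sat 15 min at room temperature. Intensity at 570/671 nm was then converted to dye-equivalent concentration using the plate's A647 standard curve.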
Resorufin autofl = resorufin region autofluorescence; Compound fluorescence, resorufin region 547/598 nm, buffer; active compounds read high; max dye-equivalent concentration, M; hit rate 0.04% among 59,000
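Compounds in 100 mM Tris buffer, pH 8.0, incubated 15 min at room temperature, then read with 547 nm excitation and 598 nm emission filters. Fluorescence was converted to dye-equivalent concentration using an on-plate six-point resorufin standard curve.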
TexasRed autofl = Texas Red region autofluorescence. max dye-equivalent concentration, M. AID 587. hit rate 0.06% among 59,000. Compound fluorescence, Texas Red channel, 547/618 nm; active compounds read high; in the data active = max dye-equivalent concentration above about 10 nM; inconclusive = between about 1.1 nM and that limit
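Spectral interference profiling: each compound concentration's relative fluorescence, read with a 547 nm excitation and 618 nm emission filter pair, was normalized to a per-plate Texas Red standard curve.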
Rhodamine autofl = rhodamine region autofluorescence; Rhodamine-region fluorescence, 547/598 nm, Tris buffer; active compounds read high; max dye-equivalent concentration, M; AID 594; hit rate 0.05% among 59,000; in the data active = max dye-equivalent concentration above about 11 nM; inconclusive = between about 1.1 nM and that limit
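Compounds in 100 mM Tris buffer, pH 8.0, were incubated 15 min at room temperature, then read at 547 nm excitation and 598 nm emission. Fluorescence was normalized against a per-plate six-point rhodamine standard curve as dye-equivalent concentration.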
A488 autofl = A488 region autofluorescence; compound autofluorescence, A488 spectral region, dye equivalency; Compound Type: qHTS ECL - MLSMR; max dye equivalency, M; hit rate 0.1% among 59,000; AID 591
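Autofluorescence read at ex 480/em 540 nm after 15 min RT in 100 mM Tris pH 8.0; compound signal normalized to A488 standard series on each plate, reported as dye-equivalent concentration at each test concentration.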
* marks the source's active call; other numbers are inactive results; i = inactive; ? = inconclusive. Unless noted, no rule for the calls is given here.

SMILES | Fluorescein autfl | A647 fluor | Resorufin autofl | TexasRed autofl | Rhodamine autofl | A488 autofl
C[C@@H]1O[C@@H](OC[C@@H]2O[C@@H](Oc3c(-c4ccc(O)c(O)c4)oc4cc(O)cc(O)c4c3=O)[C@H](O)[C@H](O)[C@@H]2O)[C@H](O)[C@H](O)[C@@H]1O | ? | 3.8e-09 | i | i | i | i
COc1c2c(c3c(c1CCC(=O)O)OC(C)(C)C=C3)OC(C)(C)C=C2 | i | 2.1e-09 | i | ? | i | i
O=C(c1ccco1)N1CCC2(CCCN(Cc3ccccc3)C2)CC1 | i | 1e-09 | i | i | i | i
N#CC(C(=O)NC1CCCCC1)c1nc2ccccc2nc1N1CCN(c2ccc(F)cc2)CC1 (centres undefined) | 3.5e-07M* | 3e-09 | i | i | i | 2e-08M*
O=C(COC(=O)c1cnccn1)Nc1ccc(Cl)cc1 | 1.1e-08M* | 3.2e-09 | i | i | i | i
COc1ccc(Oc2ncc3nc(C)c(=O)n(Cc4ccc(F)cc4)c3n2)cc1 | i | 1e-09 | i | i | i | i
Cc1ccc(S(=O)(=O)c2cc3c(=O)n4ccccc4nc3n(Cc3ccco3)c2=N)cc1C | 1.2e-08M* | 4.1e-08 | i | i | i | i
CCOC(=O)Nc1ccc(NCc2ccc(F)cc2)nc1N | 1.6e-08M* | 3.1e-08 | i | i | i | i
Cc1c(CCC#N)c(N2CCN(C3CCCCC3)CC2)n2c(nc3ccccc32)c1C#N | 1.1e-08M* | 2e-09 | i | i | i | i
N#Cc1cccc(-c2cc(-n3ccnc3)ncn2)c1 | ? | 4.3e-08 | i | i | i | i
CCOC(=O)C1CCN(c2nc3ccccc3nc2C(C#N)C(=O)NCCc2ccccc2)CC1 (centres undefined) | 2.3e-08M* | 1e-09 | i | i | i | i
Cn1ccnc1Sc1nc2ccccc2nc1NS(=O)(=O)c1ccccc1 | 1.1e-08M* | 1e-09 | i | i | i | i
COc1cccc(N2C(=O)C3CC=C(Cl)CC3C2=O)c1 (centres undefined) | 1.5e-08M* | 2.5e-08 | i | i | i | i
N[C@@H](Cc1[nH]nc2ccccc12)C(=O)O | 1.1e-08M* | 2.3e-09 | i | i | i | i
CCOC(=O)N1CCc2c(sc3c2C(=O)NC(c2ccc(-c4ccc(Cl)cc4)o2)N3)C1 (centres undefined) | i | 1e-09 | i | i | i | i
COCCCNC(=O)C(C#N)c1nc2ccccc2nc1N1CCCC1 (centres undefined) | 6.6e-08M* | 1.6e-08 | i | i | i | ?
CCOC(=O)C1CCCN(c2nc3ccccc3nc2C(C#N)C(=O)OCCOC)C1 (centres undefined) | ? | 2.7e-08 | i | i | i | i
C1=C(c2ccc(-c3ccccc3)cc2)Nc2ncnn2C1c1ccco1 (centres undefined) | 1.4e-07M* | 3.6e-09 | i | i | i | ?
CC(=O)[C@@]1(O)Cc2c(O)c3c(c(O)c2[C@H](O[C@H]2C[C@H](N)[C@H](O)[C@H](C)O2)C1)C(=O)c1ccccc1C3=O | 4.7e-07M* | 6.7e-08 | 2.4e-08M* | ? | 4.2e-08M* | 2.4e-08M*
CC(C)(C)c1cc(/C=C(\C#N)C(N)=S)cc(C(C)(C)C)c1O | 2.8e-08M* | 7.9e-09 | i | i | i | i
CCOC(=O)CNC(=O)c1ccc2c(c1)OCCO2 | i | 1e-09 | i | i | i | i
CCCCCC[C@@H]([C@H](C)O)n1cnc2c(N)ncnc21 | ? | 1.2e-09 | i | ? | i | i
COCCCNC(=O)C(C#N)c1nc2ccccc2nc1N1CCN(Cc2ccccc2)CC1 (centres undefined) | i | 3e-08 | i | i | i | i
COc1cccc2c1C(=O)c1c(O)c3c(c(O)c1C2=O)C[C@](O)(C(=O)CO)C[C@H]3O[C@@H]1C[C@H](N)[C@H](O)[C@H](C)O1 | 3e-07M* | 2.1e-08 | 7.2e-08M* | 9.5e-08M* | 9.8e-08M* | 1.3e-08M*
CCN1C(=O)/C(=C\N2CCCc3ccccc32)SC1=S | 2e-08M* | 2.7e-09 | i | ? | i | i
CCOc1ccc(C2C=C(c3ccccc3)Nc3ncnn32)cc1 (centres undefined) | 1.3e-08M* | 1.1e-09 | i | i | i | i
CC(=O)NCCN=C(C)c1sc2ccccc2c1O | ? | 3.7e-08 | i | ? | i | i
C=C1CC[C@H]2C(C)(C)[C@H](O)CC[C@]2(C)[C@@H]1COc1ccc2ccc(=O)oc2c1 | i | 2.6e-09 | i | i | i | i

Assay outcomes: PubChem BioAssay, National Center for Advancing Translational Sciences (NCATS)
